We go through 14 molecules from ChEMBL document CHEMBL1961873, “Compounds: GSK PKIS; Assays: Nanosyn kinase panel” (2012).

SMILES strings stand for the structures.

The target in experiment [1] is CDK3/Cyclin E (Homo sapiens) (UniProt P24864+Q00526). To be noted: at 1 µM.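 Also: each figure is a mean percent inhibition of the CDK3/cyclin E complex.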
Experiment [2] addresses Cyclin-dependent kinase 4 (Homo sapiens) (UniProt P11802). The note with it: at 0.1 µM.
Experiment [3] has the same target. To be noted: at 1 µM.
The target in experiment [4] is Cyclin-dependent kinase 5 (Homo sapiens) (UniProt Q00535). To be noted: at 0.1 µM.
Sequence of Cyclin-dependent kinase 5 (Homo sapiens) (Q00535 whole entry, looked up): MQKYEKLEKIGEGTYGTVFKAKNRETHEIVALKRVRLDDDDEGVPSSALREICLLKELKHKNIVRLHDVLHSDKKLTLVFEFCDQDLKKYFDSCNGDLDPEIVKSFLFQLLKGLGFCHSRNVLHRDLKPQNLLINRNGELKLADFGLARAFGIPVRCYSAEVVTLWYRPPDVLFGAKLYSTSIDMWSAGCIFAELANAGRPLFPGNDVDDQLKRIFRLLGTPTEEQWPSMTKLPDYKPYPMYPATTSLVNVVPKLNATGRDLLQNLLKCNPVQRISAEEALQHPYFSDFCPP
For experiment [5] the target is unchanged. To be noted: at 1 µM.
The target in experiment [6] is Cyclin-dependent kinase 6 (Homo sapiens) (UniProt Q00534). To be noted: at 0.1 µM.
Sequence of Cyclin-dependent kinase 6 (Homo sapiens) (Q00534 whole entry): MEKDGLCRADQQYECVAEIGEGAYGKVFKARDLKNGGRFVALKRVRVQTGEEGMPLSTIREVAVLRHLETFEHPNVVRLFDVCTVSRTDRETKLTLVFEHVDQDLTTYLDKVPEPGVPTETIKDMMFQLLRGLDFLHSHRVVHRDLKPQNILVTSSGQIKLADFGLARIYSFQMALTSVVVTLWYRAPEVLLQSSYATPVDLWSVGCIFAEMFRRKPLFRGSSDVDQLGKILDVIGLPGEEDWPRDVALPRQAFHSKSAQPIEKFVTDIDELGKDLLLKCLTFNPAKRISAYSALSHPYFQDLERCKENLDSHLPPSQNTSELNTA
For experiment [7] the target is unchanged. To be noted: at 1 µM.
Experiment [8] addresses Dual specificity protein kinase CLK2 (Homo sapiens) (UniProt P49760). To be noted: at 0.1 µM.
For experiment [9] the target is unchanged. To be noted: at 1 µM.
The target of experiment [10] is Dual specificity protein kinase CLK3 (Homo sapiens) (UniProt P49761). To be noted: at 0.1 µM.
Sequence of Dual specificity protein kinase CLK3 (Homo sapiens) (P49761 whole entry, looked up): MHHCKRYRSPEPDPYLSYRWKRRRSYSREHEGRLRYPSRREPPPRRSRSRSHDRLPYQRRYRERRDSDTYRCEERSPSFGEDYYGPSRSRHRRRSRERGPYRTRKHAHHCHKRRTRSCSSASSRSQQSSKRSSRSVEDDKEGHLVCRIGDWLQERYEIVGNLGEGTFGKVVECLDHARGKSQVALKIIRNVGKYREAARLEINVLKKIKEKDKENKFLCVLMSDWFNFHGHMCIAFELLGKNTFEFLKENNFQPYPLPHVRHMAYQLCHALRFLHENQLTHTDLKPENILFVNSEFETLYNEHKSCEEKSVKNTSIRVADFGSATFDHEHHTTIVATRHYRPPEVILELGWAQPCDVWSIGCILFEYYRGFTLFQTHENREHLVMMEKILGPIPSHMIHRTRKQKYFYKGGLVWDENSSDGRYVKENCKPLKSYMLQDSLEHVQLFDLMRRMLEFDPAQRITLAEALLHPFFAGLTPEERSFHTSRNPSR

Sequence of Cyclin-dependent kinase 4 (Homo sapiens) (P11802 whole entry): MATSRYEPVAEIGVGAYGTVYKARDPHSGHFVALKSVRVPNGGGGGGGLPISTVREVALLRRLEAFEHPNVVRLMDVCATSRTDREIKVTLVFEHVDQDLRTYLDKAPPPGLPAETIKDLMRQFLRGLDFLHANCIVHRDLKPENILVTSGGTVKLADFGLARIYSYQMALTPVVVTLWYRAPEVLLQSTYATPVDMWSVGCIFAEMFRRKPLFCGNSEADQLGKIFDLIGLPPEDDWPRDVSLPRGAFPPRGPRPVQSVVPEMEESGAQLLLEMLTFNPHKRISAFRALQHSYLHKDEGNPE
Sequence of Dual specificity protein kinase CLK2 (Homo sapiens) (P49760 whole entry, looked up): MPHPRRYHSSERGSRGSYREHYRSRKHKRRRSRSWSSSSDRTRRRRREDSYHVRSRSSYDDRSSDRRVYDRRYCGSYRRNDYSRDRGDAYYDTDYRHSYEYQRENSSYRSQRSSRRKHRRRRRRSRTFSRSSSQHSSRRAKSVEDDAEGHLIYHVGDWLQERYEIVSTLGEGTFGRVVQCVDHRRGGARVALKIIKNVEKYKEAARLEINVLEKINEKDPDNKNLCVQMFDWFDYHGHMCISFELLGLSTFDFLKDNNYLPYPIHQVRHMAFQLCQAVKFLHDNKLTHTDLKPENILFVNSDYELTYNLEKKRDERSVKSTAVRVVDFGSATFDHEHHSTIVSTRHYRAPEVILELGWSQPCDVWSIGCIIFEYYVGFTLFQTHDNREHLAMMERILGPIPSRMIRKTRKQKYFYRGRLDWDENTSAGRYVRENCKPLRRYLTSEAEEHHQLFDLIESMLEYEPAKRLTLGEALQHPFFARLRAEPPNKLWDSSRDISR
Sequence of CDK3/Cyclin E (Homo sapiens) (P24864 whole entry, looked up): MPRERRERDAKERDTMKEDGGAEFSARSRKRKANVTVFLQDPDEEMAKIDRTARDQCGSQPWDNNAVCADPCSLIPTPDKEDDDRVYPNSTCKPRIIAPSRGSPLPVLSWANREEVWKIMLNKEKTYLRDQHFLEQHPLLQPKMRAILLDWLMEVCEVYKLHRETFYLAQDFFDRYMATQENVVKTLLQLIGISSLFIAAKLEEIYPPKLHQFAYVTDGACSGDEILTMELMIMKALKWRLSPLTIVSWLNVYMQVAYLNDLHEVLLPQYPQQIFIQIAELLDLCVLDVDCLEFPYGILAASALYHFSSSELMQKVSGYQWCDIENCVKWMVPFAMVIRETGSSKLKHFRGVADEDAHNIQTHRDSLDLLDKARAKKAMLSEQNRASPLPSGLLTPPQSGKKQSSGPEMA
Sequence of CDK3/Cyclin E (Homo sapiens) (Q00526 whole entry, looked up): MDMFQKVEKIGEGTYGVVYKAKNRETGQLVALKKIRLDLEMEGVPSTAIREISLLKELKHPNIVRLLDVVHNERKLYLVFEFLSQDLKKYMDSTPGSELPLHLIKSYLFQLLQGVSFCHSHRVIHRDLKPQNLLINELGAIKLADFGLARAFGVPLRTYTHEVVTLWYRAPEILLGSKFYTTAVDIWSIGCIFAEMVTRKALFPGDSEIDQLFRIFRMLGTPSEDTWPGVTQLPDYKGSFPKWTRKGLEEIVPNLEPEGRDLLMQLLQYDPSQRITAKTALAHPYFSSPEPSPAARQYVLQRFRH

Take `CCn1c(-c2nonc2N)nc2c(C#CC(C)(C)O)nc(O[C@@H](CN)c3ccccc3)cc21`: the inhibition was -0.03% in experiment [1]; 1.37% in experiment [2]; 4.92% in experiment [3]; 2.41% in experiment [4]; 4.69% in [5]; -4.5% in experiment [6]. Also, the inhibition in experiment [7] is 3.24%; in experiment [8], 10.2%; in [9], 56.3%; in experiment [10], -1.43%.
With `NC(=O)c1sc(-n2cnc3cc(C(F)(F)F)ccc32)cc1OCc1ccccc1Br`, the inhibition in experiment [1] is -2.44%; in experiment [2], 1.17%; in [3], 2.92%; in experiment [4] it was 0.88%; in experiment [5], 2.08%; in experiment [6] it was -0.56%. The inhibition in experiment [7] is -1.42%; in experiment [8], 0.89%; in [9] it was 0.1%; in experiment [10], -0.27%.
Consider `COc1cccc(-n2ncc3c(N/N=C/c4ccncc4)ncnc32)c1`, for which the inhibition in [1] was 49.4%; in experiment [2], 16.5%; in [3], 52.6%; in experiment [4], 39.7%; in experiment [5], 78.8%; in [6] it was 15.4%. In addition, the inhibition in [7] amounted to 51.1%; in experiment [8] it was 4.97%; in experiment [9], 35%; in [10], 4.27%.
Regarding `Fc1ccc(-c2ncn(C3CCNCC3)c2-c2ccnc(Oc3ccccc3)n2)cc1`, the inhibition is -2.25% in [1]; -3.54% in experiment [2]; -2.32% in experiment [3]; -3.32% in experiment [4]; -2.14% in experiment [5]; -6.2% in experiment [6]. Further, the inhibition in experiment [7] is -4.11%; in experiment [8] it was 0.8%; in experiment [9], -0.83%; in experiment [10], -3.78%.
Regarding `CCn1c(-c2nonc2N)nc2c(C#CC(C)(C)O)ncc(OC[C@@H]3CCCN3)c21`, the inhibition in experiment [1] is -4.39%; in experiment [2], 0.04%; in experiment [3] it was 1.01%; in [4] it was -0.13%; in experiment [5], -0.81%; in experiment [6], -2.82%. Also, the inhibition was -5.08% in experiment [7], 1.88% in experiment [8], 9.59% in [9] and 0.26% in experiment [10].
In the case of `COc1cc2c(cc1Nc1nc(Nc3ccsc3C(N)=O)c3cc[nH]c3n1)N(C(=O)CN(C)C)CCC2`, the inhibition is -1.3% in experiment [1]; 3.79% in experiment [2]; 5.67% in experiment [3]; 0.94% in experiment [4]; -0.24% in experiment [5]; 5.85% in [6]. In addition, the inhibition in experiment [7] stood at 6.19%; in experiment [8], 15.6%; in experiment [9], 72%; in [10], 1.22%.
For `Cc1cc(-c2ccco2)cc(C)c1/C=C/c1cncc(-c2nn[nH]n2)c1`, the inhibition in experiment [1] was -1.27%; in [2], 0.48%; in [3] it was 2.4%; in experiment [4], 0.53%; in [5] it was 1.53%; in experiment [6] it was -2.45%. Also, the inhibition in experiment [7] was -0.96%; in [8] it was -1.47%; in experiment [9] it was -2.94%; in experiment [10], 0.27%.
Take `Nc1nonc1-c1nc2cnccc2n1C1CCCCC1`: the inhibition in experiment [1] is 11.3%; in [2], 0.8%; in [3], 5.81%; in experiment [4] it was 5%; in experiment [5], 18%; in experiment [6] it was -5.33%. Further, the inhibition in experiment [7] is 1.64%; in experiment [8], 3.99%; in [9], 39.2%; in [10], -0.8%.
Take `CCn1c(-c2nonc2N)nc2c(C#CCN)ncc(OCCCN)c21`: the inhibition was 2.11% in [1]; -2.32% in [2]; -2.14% in experiment [3]; 1.95% in [4]; 1.6% in experiment [5]; 0.56% in experiment [6]. Further, the inhibition in experiment [7] was -5.81%; in [8], 1.13%; in [9], 0.74%; in experiment [10] it was -0.24%.
In the case of `NS(=O)(=O)c1ccc(-c2ccc3c(NC(=O)C4CC4)n[nH]c3c2)cc1`, the inhibition in experiment [1] was 5.48%; in [2], 3.11%; in [3] it was 6.7%; in experiment [4], 2.07%; in [5], 4.41%; in experiment [6], 13.7%. Besides, the inhibition was 46.3% in [7], 1.09% in [8], -0.2% in experiment [9] and 0.84% in [10].
As for `CCn1c(-c2nonc2N)nc2c(C#CC(C)(C)O)ncc(OCC3CCNCC3)c21`, the inhibition in [1] is 1.62%; in experiment [2] it was -1.61%; in experiment [3] it was 3.91%; in experiment [4], 1.05%; in experiment [5] it was 5.69%; in experiment [6], -0.95%. The inhibition is 4.82% in [7], 5.25% in [8], 29.4% in [9] and -2.14% in experiment [10].
On to `COc1cc(C=NNc2ncnc3c2cnn3Cc2ccccc2)ccc1O`, for which the inhibition in [1] was 2.73%; in experiment [2], 0.2%; in experiment [3], 5.23%; in experiment [4], 2.79%; in [5], 16.2%; in experiment [7] it was -0.46%. Also, the inhibition in experiment [8] is -0.27%; in experiment [9], 3.62%; in [10], 0.25%.
As for `COc1cccc(COc2cc(-n3cnc4ccccc43)sc2C(N)=O)c1`, the inhibition in experiment [1] is -2.65%; in experiment [2], 0.26%; in [3] it was 1.36%; in experiment [4] it was -0.51%; in experiment [5], -0.16%; in [6] it was -4.03%. In addition, the inhibition in experiment [7] was -1%; in experiment [8], 0.48%; in experiment [9], 1.3%; in [10], -0.79%.
With `NS(=O)(=O)c1ccc(N/C=C2\C(=O)Nc3ccc4ncsc4c32)cc1`, the inhibition in experiment [1] was determined as 94.7%; in [2], 30.7%; in experiment [3], 64.6%; in [4], 60.7%; in [5] it was 72.8%; in [6], 36.8%. Further, the inhibition in experiment [7] turned out to be 69%; in experiment [8] it was 11.6%; in experiment [9], 64.1%; in experiment [10], 1.81%.

The term inhibition denotes the change of the read-out against control, counted positive when it falls.
